Inhibition data for 7 molecules are collected here from ChEMBL document CHEMBL1961873, “Compounds: GSK PKIS; Assays: Nanosyn kinase panel” (2012).

Assay [1] addresses MAP/microtubule affinity-regulating kinase 3 (Homo sapiens) (UniProt P27448). The conditions noted are these: at 1 µM.
In assay [2] the target is T1, MAP/microtubule affinity-regulating kinase 4 (Homo sapiens) (UniProt Q96L34).
T1 sequence (whole entry): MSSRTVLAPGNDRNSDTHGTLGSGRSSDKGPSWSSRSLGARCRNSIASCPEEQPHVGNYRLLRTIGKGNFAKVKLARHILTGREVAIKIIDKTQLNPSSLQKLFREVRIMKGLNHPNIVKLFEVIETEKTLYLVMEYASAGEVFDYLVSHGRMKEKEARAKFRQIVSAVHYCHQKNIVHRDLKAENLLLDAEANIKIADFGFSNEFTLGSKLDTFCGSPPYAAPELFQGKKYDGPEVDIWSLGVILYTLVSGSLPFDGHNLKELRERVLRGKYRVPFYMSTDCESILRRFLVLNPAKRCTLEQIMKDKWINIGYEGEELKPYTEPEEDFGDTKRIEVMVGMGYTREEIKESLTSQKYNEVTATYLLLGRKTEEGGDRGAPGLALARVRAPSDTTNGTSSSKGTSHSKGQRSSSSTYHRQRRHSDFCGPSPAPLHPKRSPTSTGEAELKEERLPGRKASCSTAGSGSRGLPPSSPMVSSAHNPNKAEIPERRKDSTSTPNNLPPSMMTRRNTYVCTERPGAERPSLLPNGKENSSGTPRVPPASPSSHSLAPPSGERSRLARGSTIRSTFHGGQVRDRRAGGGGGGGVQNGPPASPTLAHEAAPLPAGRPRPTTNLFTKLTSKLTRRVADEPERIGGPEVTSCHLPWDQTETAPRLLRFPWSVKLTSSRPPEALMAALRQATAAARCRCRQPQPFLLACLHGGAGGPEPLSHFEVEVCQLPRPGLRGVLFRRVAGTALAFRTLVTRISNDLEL
The conditions noted are these: at 0.1 µM.

In assay [3] the target is T1, MAP/microtubule affinity-regulating kinase 4 (Homo sapiens). The following applies: at 1 µM.
The target of assay [4] is Maternal embryonic leucine zipper kinase (Homo sapiens) (UniProt Q14680). The conditions noted are these: at 0.1 µM.
Sequence of Maternal embryonic leucine zipper kinase (Homo sapiens) (Q14680 whole entry, looked up): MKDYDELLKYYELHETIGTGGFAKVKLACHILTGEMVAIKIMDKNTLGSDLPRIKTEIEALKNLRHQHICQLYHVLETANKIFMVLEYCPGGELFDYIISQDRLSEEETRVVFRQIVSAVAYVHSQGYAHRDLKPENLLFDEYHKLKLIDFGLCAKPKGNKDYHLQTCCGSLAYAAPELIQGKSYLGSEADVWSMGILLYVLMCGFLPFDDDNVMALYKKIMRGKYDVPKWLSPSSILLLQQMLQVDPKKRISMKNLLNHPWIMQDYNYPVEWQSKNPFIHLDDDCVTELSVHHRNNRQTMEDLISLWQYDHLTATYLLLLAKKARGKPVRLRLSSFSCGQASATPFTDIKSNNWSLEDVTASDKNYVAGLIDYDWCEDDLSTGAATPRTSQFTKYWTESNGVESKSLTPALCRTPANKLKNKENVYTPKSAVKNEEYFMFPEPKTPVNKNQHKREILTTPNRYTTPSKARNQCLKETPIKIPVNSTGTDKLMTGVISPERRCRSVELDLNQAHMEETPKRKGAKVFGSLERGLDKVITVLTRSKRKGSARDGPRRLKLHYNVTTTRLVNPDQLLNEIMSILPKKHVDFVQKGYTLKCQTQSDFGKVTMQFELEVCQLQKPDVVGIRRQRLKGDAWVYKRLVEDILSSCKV
For assay [5] the target is unchanged. The conditions noted are these: at 1 µM.
In assay [6] the target is MAP kinase-interacting serine/threonine-protein kinase 1 (Homo sapiens) (UniProt Q9BUB5). The following applies: at 0.1 µM.
Sequence of MAP kinase-interacting serine/threonine-protein kinase 1 (Homo sapiens) (Q9BUB5 whole entry, looked up): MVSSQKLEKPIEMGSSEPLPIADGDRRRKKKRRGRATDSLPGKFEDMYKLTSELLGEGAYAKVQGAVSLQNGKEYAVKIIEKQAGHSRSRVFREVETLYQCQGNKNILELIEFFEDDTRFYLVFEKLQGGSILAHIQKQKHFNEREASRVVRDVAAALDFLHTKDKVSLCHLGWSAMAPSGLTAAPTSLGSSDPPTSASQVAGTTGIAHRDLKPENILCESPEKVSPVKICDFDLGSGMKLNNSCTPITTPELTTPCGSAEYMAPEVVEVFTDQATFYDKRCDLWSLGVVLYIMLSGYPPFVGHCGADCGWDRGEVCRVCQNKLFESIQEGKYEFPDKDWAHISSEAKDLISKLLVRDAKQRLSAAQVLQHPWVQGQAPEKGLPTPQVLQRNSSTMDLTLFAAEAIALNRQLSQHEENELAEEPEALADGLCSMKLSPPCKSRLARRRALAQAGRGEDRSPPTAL
Assay [7] shares this target. The following applies: at 1 µM.
Assay [8] concerns the target MAP kinase-interacting serine/threonine-protein kinase 2 (Homo sapiens) (UniProt Q9HBH9). The conditions noted are these: at 0.1 µM.
For assay [9] the target is unchanged. The conditions noted are these: at 1 µM.
The target of assay [10] is Serine/threonine-protein kinase MARK2 (Homo sapiens) (UniProt Q7KZI7). The conditions noted are these: at 0.1 µM.
Sequence of Serine/threonine-protein kinase MARK2 (Homo sapiens) (Q7KZI7 whole entry): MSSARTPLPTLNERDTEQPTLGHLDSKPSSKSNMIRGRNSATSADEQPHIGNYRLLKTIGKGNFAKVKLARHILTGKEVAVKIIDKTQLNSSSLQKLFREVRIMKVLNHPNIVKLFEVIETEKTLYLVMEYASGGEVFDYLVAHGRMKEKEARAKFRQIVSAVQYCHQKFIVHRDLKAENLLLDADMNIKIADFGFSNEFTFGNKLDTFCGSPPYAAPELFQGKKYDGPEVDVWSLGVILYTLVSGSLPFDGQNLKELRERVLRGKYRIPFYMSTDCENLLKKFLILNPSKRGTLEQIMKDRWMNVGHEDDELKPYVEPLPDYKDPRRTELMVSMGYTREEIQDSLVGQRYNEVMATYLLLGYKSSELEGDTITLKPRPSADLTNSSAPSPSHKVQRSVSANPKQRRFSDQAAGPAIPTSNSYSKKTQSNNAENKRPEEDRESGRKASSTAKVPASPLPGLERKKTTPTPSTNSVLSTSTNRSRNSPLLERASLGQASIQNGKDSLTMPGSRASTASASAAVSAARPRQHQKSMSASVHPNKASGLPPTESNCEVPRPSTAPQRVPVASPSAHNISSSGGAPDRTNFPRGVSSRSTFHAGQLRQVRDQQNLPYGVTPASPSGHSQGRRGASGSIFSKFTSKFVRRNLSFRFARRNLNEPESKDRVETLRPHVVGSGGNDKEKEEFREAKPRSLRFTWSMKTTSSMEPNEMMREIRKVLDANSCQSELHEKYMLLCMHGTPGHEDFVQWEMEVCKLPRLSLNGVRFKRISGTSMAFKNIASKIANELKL
Assay [11] shares this target. The following applies: at 1 µM.
Assay [12] has as its target PAS domain-containing serine/threonine-protein kinase (Homo sapiens) (UniProt Q96RG2). The following applies: at 0.1 µM.
Assay [13] has the same target. The conditions noted are these: at 1 µM.
Assay [14] concerns the target Phosphorylase b kinase gamma catalytic chain, skeletal muscle/heart isoform (Homo sapiens) (UniProt Q16816). The following applies: at 0.1 µM.
The target is the same in assay [15]. The conditions noted are these: at 1 µM.
Assay [16] concerns the target T2, Phosphorylase b kinase gamma catalytic chain, liver/testis isoform (Homo sapiens) (UniProt P15735).
T2 sequence (whole entry): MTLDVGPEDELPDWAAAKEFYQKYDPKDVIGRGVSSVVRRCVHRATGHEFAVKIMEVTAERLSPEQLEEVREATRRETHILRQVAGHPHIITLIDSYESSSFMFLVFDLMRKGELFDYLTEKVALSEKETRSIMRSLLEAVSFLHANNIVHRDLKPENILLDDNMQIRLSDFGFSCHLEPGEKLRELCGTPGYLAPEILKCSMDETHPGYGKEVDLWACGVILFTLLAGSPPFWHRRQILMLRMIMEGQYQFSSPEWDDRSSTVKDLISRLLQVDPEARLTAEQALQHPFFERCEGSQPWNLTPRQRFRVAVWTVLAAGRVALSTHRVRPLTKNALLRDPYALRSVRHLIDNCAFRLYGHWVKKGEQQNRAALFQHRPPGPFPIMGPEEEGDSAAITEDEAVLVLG
The conditions noted are these: at 0.1 µM.

The target in assay [17] is T2, Phosphorylase b kinase gamma catalytic chain, liver/testis isoform (Homo sapiens). The conditions noted are these: at 1 µM.
Assay [18] deals with Serine/threonine-protein kinase pim-1 (Homo sapiens) (UniProt P11309). The following applies: at 0.1 µM.
Sequence of Serine/threonine-protein kinase pim-1 (Homo sapiens) (P11309 whole entry, looked up): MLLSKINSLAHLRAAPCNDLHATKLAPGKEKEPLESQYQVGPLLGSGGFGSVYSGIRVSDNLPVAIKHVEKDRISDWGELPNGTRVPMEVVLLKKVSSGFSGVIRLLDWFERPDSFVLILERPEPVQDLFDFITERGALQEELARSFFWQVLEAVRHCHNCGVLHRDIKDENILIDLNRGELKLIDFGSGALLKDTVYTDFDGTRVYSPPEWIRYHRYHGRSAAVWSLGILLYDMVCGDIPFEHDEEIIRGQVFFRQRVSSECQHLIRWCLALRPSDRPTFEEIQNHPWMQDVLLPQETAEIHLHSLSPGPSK
Assay [19] shares this target. The conditions noted are these: at 1 µM.
The target of assay [20] is Serine/threonine-protein kinase pim-2 (Homo sapiens) (UniProt Q9P1W9). The following applies: at 0.1 µM.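 Note: reported value is the mean percent inhibition of PIM2, measured in the GSK PKIS kinase inhibitor set screen.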
Sequence of Serine/threonine-protein kinase pim-2 (Homo sapiens) (Q9P1W9 whole entry, looked up): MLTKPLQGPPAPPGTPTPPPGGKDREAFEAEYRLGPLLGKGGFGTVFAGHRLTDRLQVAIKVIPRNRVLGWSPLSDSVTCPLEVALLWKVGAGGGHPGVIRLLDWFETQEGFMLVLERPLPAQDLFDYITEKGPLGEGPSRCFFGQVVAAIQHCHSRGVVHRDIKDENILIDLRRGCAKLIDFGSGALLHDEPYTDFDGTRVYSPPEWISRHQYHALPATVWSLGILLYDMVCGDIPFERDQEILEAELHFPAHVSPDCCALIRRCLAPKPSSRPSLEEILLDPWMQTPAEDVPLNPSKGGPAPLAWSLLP

Sequence of Phosphorylase b kinase gamma catalytic chain, skeletal muscle/heart isoform (Homo sapiens) (Q16816 whole entry, looked up, canonical isoform): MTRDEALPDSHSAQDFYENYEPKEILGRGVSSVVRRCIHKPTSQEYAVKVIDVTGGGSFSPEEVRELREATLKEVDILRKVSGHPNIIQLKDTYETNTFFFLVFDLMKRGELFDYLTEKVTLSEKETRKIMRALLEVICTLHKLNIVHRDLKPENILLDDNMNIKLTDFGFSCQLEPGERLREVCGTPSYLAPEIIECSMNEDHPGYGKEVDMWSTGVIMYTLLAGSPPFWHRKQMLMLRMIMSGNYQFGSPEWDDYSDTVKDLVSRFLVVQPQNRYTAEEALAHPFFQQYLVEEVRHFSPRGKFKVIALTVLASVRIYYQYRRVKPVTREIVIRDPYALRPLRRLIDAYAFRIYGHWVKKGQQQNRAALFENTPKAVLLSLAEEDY
Sequence of MAP/microtubule affinity-regulating kinase 3 (Homo sapiens) (P27448 whole entry, looked up): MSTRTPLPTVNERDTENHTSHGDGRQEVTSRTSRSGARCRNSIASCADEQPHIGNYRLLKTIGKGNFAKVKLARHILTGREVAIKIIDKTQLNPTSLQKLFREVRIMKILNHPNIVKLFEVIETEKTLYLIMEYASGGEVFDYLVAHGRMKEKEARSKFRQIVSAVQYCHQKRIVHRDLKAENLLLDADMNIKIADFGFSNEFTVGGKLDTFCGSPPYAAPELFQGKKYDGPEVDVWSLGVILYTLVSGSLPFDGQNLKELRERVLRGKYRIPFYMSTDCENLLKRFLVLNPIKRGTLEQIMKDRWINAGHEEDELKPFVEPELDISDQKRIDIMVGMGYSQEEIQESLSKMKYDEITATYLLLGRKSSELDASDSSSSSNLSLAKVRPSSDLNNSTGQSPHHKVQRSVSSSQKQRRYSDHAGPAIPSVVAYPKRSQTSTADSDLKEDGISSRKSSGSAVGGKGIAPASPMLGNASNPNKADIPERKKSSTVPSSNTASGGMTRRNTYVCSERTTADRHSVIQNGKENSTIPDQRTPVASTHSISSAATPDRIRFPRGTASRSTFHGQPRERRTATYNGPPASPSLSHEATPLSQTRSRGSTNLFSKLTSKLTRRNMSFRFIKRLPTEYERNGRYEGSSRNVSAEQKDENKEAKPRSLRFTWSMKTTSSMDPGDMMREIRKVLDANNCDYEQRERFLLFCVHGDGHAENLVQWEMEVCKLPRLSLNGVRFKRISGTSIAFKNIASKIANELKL
Sequence of PAS domain-containing serine/threonine-protein kinase (Homo sapiens) (Q96RG2 whole entry, the tested form may be a part): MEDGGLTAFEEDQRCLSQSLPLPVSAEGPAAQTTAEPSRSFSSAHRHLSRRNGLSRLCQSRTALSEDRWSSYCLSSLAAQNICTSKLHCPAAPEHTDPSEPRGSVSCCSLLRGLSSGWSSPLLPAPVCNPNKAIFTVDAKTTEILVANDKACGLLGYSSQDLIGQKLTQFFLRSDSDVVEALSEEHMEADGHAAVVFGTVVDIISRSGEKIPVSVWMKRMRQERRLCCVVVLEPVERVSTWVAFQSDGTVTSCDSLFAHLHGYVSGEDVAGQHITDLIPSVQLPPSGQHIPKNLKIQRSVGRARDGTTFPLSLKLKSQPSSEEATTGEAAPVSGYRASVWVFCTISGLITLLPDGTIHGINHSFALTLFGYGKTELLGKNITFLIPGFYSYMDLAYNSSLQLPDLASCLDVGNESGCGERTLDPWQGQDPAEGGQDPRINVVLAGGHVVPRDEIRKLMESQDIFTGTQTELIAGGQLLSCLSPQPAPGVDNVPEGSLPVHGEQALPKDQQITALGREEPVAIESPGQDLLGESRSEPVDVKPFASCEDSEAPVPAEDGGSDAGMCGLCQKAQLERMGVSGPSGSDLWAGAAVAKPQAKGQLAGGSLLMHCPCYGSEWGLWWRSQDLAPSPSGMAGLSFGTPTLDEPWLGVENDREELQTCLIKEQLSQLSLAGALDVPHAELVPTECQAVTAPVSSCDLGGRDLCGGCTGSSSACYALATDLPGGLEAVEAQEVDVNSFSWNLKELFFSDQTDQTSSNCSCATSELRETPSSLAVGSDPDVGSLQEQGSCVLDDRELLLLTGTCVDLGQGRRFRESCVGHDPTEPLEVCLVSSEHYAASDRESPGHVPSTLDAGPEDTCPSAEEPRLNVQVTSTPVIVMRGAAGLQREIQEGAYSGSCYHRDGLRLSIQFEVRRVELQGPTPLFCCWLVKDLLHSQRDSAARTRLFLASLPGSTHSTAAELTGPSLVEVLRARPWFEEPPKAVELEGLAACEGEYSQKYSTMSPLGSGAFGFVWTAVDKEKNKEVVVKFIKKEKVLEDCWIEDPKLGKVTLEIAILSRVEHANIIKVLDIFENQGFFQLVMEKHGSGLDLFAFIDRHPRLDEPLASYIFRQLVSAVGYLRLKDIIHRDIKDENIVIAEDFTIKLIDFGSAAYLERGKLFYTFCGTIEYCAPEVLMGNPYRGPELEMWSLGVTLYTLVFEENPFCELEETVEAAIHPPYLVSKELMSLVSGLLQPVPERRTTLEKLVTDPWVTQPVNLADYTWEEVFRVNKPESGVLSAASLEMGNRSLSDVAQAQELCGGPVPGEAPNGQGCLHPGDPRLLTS

A word on the inhibition: it is the change of the read-out against control, counted positive when it falls. `COc1cc2ncn(-c3cc(OCc4ccccc4S(C)(=O)=O)c(C#N)s3)c2cc1OC`: the inhibition came to 88.3% in assay [1]; 34.9% in assay [2]; 76.6% in [3]; 1.64% in [4]; 8.3% in assay [5]; 11.7% in [6]. Besides, the inhibition came out at 47.7% in assay [7]; 41.8% in [8]; 76.8% in [9]; 25.9% in [10]; 70.7% in assay [11]; 0.91% in [12]. Besides, the inhibition in assay [13] turned out to be 0.31%; in [14] it was 45.2%; in assay [15], 76.5%; in assay [16], 4.94%; in [17], 10.9%; in assay [18] it was 0.71%. Besides, the inhibition in assay [19] amounted to 0.97%; in [20] it was 0.9%.
For `Cc1nc(-c2ccccc2)n2nc(NCCCN3CCOCC3)ncc12`, the inhibition in assay [1] came to 4.15%; in [2], 1.2%; in assay [3] it was 2.72%; in [4] it was 1.4%; in [5], 1.29%; in assay [6], 2.43%. Besides, the inhibition in assay [7] was 4.9%; in assay [8], 1.85%; in [9] it was 3.34%; in [10], -0.89%; in assay [11], 0.71%; in assay [12], 0.65%. The inhibition in [13] was -0.06%; in [14], 0.52%; in assay [15], 4.26%; in assay [16], 3.22%; in assay [17], 3.98%; in assay [18], -0.82%. Moreover, the inhibition worked out at 0.37% in [19] and 0.19% in assay [20].
As for `[O-][S+]1CCN(Cc2ccc(-c3ccc4ncnc(Nc5ccc(OCc6ccccc6)c(Cl)c5)c4c3)o2)CC1`, the inhibition in [1] was 2.17%; in assay [2], 1.29%; in assay [3], 2.1%; in assay [4], 2.37%; in [5] it was 5.78%; in assay [6], 1.69%. Besides, the inhibition in assay [7] was found to be 5.98%; in assay [8] it was 0.13%; in [9], 8.54%; in assay [10], 0.59%; in assay [11] it was 2.27%; in assay [12], 0.68%. Besides, the inhibition was -0.53% in [13]; 3.63% in [14]; 3.41% in [15]; 2.31% in assay [16]; -0.04% in assay [17]; 0.56% in [18]. Further, the results for the inhibition in assay [19] and in assay [20] were 1.25% and 0.46%, respectively.
Take `NS(=O)(=O)c1ccc(-c2cc3ccncc3cc2OCc2ccccc2)cc1`: the inhibition in [1] turned out to be 0.1%; in assay [2], 0.25%; in assay [3], 1.99%; in assay [4] it was 1.24%; in assay [5], 3.87%; in [6], 4.45%. Further, the inhibition in assay [7] is 17.7%; in [8], 4.29%; in [9], 26.4%; in [10], -2.14%; in [11] it was -0.56%; in assay [12], -0.27%. The inhibition in assay [13] came out at 0.09%; in assay [14] it was 3.43%; in [15], 8.39%; in assay [16], 5.17%; in assay [17], 5.11%; in assay [18], 0.14%. Moreover, the inhibition was 0.86% in [19] and -0.34% in assay [20].
For the molecule `NS(=O)(=O)c1ccc(NC=C2C(=O)Nc3ccc4ncsc4c32)cc1`, the inhibition amounted to 60.7% in [1]; 21% in assay [2]; 58.7% in assay [3]; 62.7% in assay [4]; 94.4% in assay [5]; 9.09% in assay [6]. Further, the inhibition in [7] was found to be 39.2%; in [8], 3.84%; in assay [9], 18.1%; in assay [10], 14%; in [11] it was 46.2%; in [12], 0.44%. Moreover, the inhibition in assay [13] is -0.6%; in assay [14] it was 20.3%; in [15] it was 66.4%; in assay [16], 8.94%; in assay [17] it was 32.1%; in [18], 2.48%. The inhibition in assay [19] is 9.5%; in assay [20], 1.26%.
`C[C@@H](Oc1cc(-n2cnc3ccc(OCC4CCN(C)CC4)cc32)sc1C(N)=O)c1ccccc1C(F)(F)F`: the inhibition in assay [1] worked out at 57.6%; in assay [2] it was 8.72%; in assay [3], 49.9%; in [4], 0.09%; in assay [5] it was 22%; in assay [6], 0.35%. Further, the inhibition in assay [7] turned out to be 1.61%; in assay [8] it was 1.1%; in assay [9], 4.25%; in assay [10], 8.53%; in [11], 43.4%; in assay [12], 1.41%. For the same molecule, the inhibition in assay [13] is 2.84%; in assay [14] it was 1.57%; in assay [15], 7.24%; in assay [16] it was -1.2%; in assay [17], 10.8%; in [18], 18.7%. Moreover, the inhibition in assay [19] worked out at 68.4%; in assay [20], 0.26%.
With `CN1CCN(C(=O)c2ccc(NC(=O)Nc3ccc(N(C)c4ccnc(Nc5ccc(CS(C)(=O)=O)cc5)n4)cc3)cc2)CC1`, the inhibition in assay [1] was 20.3%; in assay [2], 2.48%; in assay [3] it was 17.1%; in [4], 0.8%; in assay [5], 13.2%; in assay [6], 2.8%. Also, the inhibition in assay [7] was 13.1%; in [8], 5.75%; in assay [9], 33.8%; in assay [10] it was 0.98%; in [11], 8.38%; in [12] it was -0.3%. The inhibition was 0.27% in assay [13]; -1.64% in [14]; 1.5% in assay [15]; 2.03% in [16]; 3.05% in assay [17]; 0.58% in [18]. Moreover, the inhibition is -0.28% in [19] and -0.2% in [20].
